The source of these data is PubChem BioAssay.

SMILES strings stand for the structures.

This experiment in a line: compounds binding Alexa647 anti-His antibody – biochemical, small-molecule microarray, 635 nm fluorescence, artefact control for SMM control protein annotation, primary screen (AID 1128).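 Also: score merges feature fluorescence with signal-to-noise for each printed compound spot.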 The conditions noted are these: higher = more signal.
For `CN(C)C(=O)[C@@]1(Cc2ccccc2)COC(c2ccc(OCCCO)cc2)=N1`, the composite z-score was determined as 0.468.
For the molecule `CO[C@H]1O[C@H](CO)[C@@H](OC(=O)CCc2ccccc2)[C@H](OC(=O)c2cc3ccccc3[nH]2)[C@H]1OC(=O)c1cc2ccccc2[nH]1`, the composite z-score worked out at 1.37.
Under `CN1C(=O)C2C=CC(C(O)c3cc(C(F)(F)F)cc(C(F)(F)F)c3)N(Nc3ccccc3)C2C1=O` (stereo unspecified) stands 0.581.
To `COCCOC(=O)N1C(=O)[C@@]2(c3cc(C#CCCO)ccc31)[C@H](C(N)=O)[C@H]1C(=O)O[C@H](c3ccccc3)[C@H](c3ccccc3)N1[C@@H]2c1ccc(OCCO)cc1` belongs 0.911; to `COCCOC(=O)N1C(=O)[C@@]2(c3cc(C#Cc4ccc(OC)cc4)ccc31)[C@H](C(=O)NC[C@H](O)c1ccccc1)[C@H]1C(=O)O[C@H](c3ccccc3)[C@H](c3ccccc3)N1[C@@H]2c1ccc(OCCO)cc1`, 1.24.
In the case of `COCCOC(=O)N1C(=O)[C@@]2(c3cc(C#CCNC(N)=O)ccc31)[C@H](c1ccc(OCCO)cc1)N1[C@H](c3ccccc3)[C@H](c3ccccc3)OC(=O)[C@H]1[C@@H]2C(N)=O`, the composite z-score was 1.11.
Under `CC(=O)NCCCC[C@@H]1NC(=O)[C@H]2C[C@@H](C(=O)NCCCCCNC(=O)CS)[C@@H](c3cccc(OCCO)c3)N2C1=O` stands 2.85; under `O=C1O[C@H](c2ccccc2)[C@H](c2ccccc2)N2[C@H]1[C@@H](C(=O)N1CCCCCCC1)[C@]1(C(=O)Nc3ccc(C#CC4(O)CCCCCC4)cc31)[C@H]2c1ccccc1OCCO`, 2.25; under `COCCCNC(=O)[C@@]1(c2ccc([N+](=O)[O-])cc2)CC(=O)N(CC23CC4CC(CC(C4)C2)C3)[C@@H]1c1ccc(CO)cc1I`, 1.77.
Under `COc1ccc(C#Cc2ccc3c(c2)[C@]2(C(=O)N3)[C@H](C(=O)N3CCCCCCC3)[C@H]3C(=O)O[C@H](c4ccccc4)[C@H](c4ccccc4)N3[C@@H]2c2ccc(O)cc2)cc1` stands 1.21.
`C=C(/C(=C/C[C@H](OC(=O)c1ccncc1)c1cccc(OCCO)c1)c1cnc2ccccc2c1)C(C)C` had a composite z-score of 0.291.
Under `CCCCCCCCCCC(O)C1C=CC2C(=O)N(C)C(=O)C2N1Nc1cc(OC)c(OC)c(OC)c1` (stereo unspecified) stands 0.255; under `Nc1cc(Br)ccc1C(=O)O`, 1.28.
To `CN(C)C(=O)[C@]1(CCS(=O)(=O)c2ccccc2)N=C(c2ccc(OCCCO)cc2)O[C@@H]1c1ccccc1` belongs 1.57; to `O=C1N(CCS(=O)(=O)c2ccccc2)Cc2ccccc2[C@@H]2OC(c3ccc(OCCCO)cc3)=N[C@]12CCS(=O)(=O)c1ccccc1`, 0.519; to `COc1ccc([Si](C)(C)[C@H]2[C@H](CC(=O)N3Cc4ccccc4C[C@H]3CO)O[C@@]3(C(=O)N(Cc4ccc(N5C(=O)c6cccc7cccc5c67)cc4)c4ccccc43)[C@@H]2C)cc1`, 0.33.
To `COCC1=C2[C@@H](CCc3ccccc3)OB(O)C[C@@H]2[C@@H]2C(=O)N(C)C(=O)[C@@H]2C1` belongs 0.0751; to `CC(C)OC(=O)CC(=O)CC(O)c1ccc([N+](=O)[O-])cc1` (stereo unspecified), 0.42.
Molecule `CC(C)C(=C=CC[C@@H](O)c1cccc(OCCO)c1)C[C@@H](O)c1ccccn1` yielded a composite z-score of 1.39.
Consider `C=CCC(OC(C)=O)[C@@H]1[C@@H](N(Cc2cccc3ccccc23)C(=O)c2cccc3ccccc23)c2cc(OCCCO)ccc2N1C(=O)c1ccc2ccccc2c1` (stereo partly specified), for which the composite z-score was determined as 0.279.
Under `CC(=O)N1CC(C(O)C2C=CC3C(=O)NC(=O)C3N2Nc2ccc(Cl)cc2Cl)c2ccccc21` (stereo unspecified) stands 0.285; under `COC(=O)[C@@]1(Cc2ccc(F)cc2)[C@H]2c3cc(C(=O)N(C)C)n(Cc4c(CO)[nH]cc(C)c4=O)c3C[C@H]2CN1C(=O)c1ccccc1`, 0.394; under `CC(C)[C@H]1NC(=O)[C@@]23C(=O)N[C@@H](Cc4ccccc4)C2[C@H](C)[C@@]2(C)O[C@H]2C3/C=C/CCC/C=C/CNC(=O)[C@H](Cc2ccccc2)NC1=O` (stereo partly specified), 0.123.
`CCOC(=O)C[C@H]1[C@H](OC(=O)c2ccccc2-c2ccccc2)[C@@H](NC(=O)c2ccccc2)c2cc(OCCCO)ccc2N1C(=O)c1ccccc1` registered a composite z-score of -0.356.
Under `COC(=O)[C@@]1(Cc2ccccc2CN=[N+]=[N-])N=C(c2ccc(OCCCO)cc2)O[C@H]1c1ccccc1` stands 2.5; under `C=C(COC)C(=O)CC[C@@H](OC(=O)c1cccnc1)c1ccccc1OCCO`, 2.06.
Under `CC1CC/C=C\[C@H]2OC34C=CCN(CCN5CCOCC5)C(=O)[C@H]3N(C(C)CO)C(=O)[C@@H]4C2C(=O)O1` (stereo partly specified) stands -0.172.
As to `[N-]=[N+]=NCc1ccccc1[C@H]1OC(c2ccc(OCCCO)cc2)=N[C@@]1(CCS(=O)(=O)c1ccccc1)C(=O)NCc1ccccc1`, the composite z-score stood at 1.41.
To `COc1ccc([Si](C)(C)[C@H]2[C@H](CCO)O[C@@]3(C(=O)N(Cc4ccc(N5C(=O)c6ccccc6Oc6ccccc65)cc4)c4ccccc43)[C@@H]2C)cc1` belongs -0.486; to `O=C(NCC(O)CO)[C@@]1(CCS(=O)(=O)c2ccccc2)COC(c2ccc(OCCCO)cc2)=N1` (stereo partly specified), 2.29; to `C=CCC(OC(C)=O)[C@@H]1[C@@H](N(Cc2cccc3ccccc23)C(=O)Cc2ccc(F)cc2)c2cc(OCCCO)ccc2N1C(=O)c1ccc(-c2ccccc2)cc1` (stereo partly specified), -0.517.
To `C=CCNC(=O)[C@@H]1[C@H]2C(=O)O[C@H](c3ccccc3)[C@H](c3ccccc3)N2[C@H](c2ccc(O)cc2)[C@@]12C(=O)N(C(=O)OCCOC)c1ccc(C#CCCO)cc12` belongs 1.45; to `C=CCNC(=O)[C@@H]1[C@H]2C(=O)O[C@H](c3ccccc3)[C@H](c3ccccc3)N2[C@H](c2ccc(OCCO)cc2)[C@@]12C(=O)N(C(=O)OCCOC)c1ccc(C#CCCO)cc12`, 0.32; to `C=CCOC(=O)[C@H]1[C@@H]2C(=O)O[C@@H](c3ccccc3)[C@@H](c3ccccc3)N2[C@@H](c2ccc(OCCOC(=O)[C@H]3C[C@H]4C(=O)N[C@@H](CCCCNC(C)=O)C(=O)N4[C@H]3c3cccc(OCCO)c3)cc2)[C@]12C(=O)Nc1ccc(I)cc12`, 1.3.
With `COCCOC(=O)N1C(=O)[C@@]2(c3cc(C#CC4=CCCCC4)ccc31)[C@H](c1ccc(O)cc1)N1[C@H](c3ccccc3)[C@H](c3ccccc3)OC(=O)[C@H]1[C@@H]2C(=O)NC[C@H](O)c1ccccc1`, the composite z-score turned out to be 1.13.
Under `CN1C(=O)C2C=CC(C(O)c3ccc(I)cc3)N(Nc3ccccc3)C2C1=O` (stereo unspecified) stands 0.276.
